# From PubChem BioAssay (NCATS)
# Several values for one entry are separate records, joined by “and”; a condition that tells them apart may be missing. Equal entries are not always repeated. Records with an inconclusive call do not appear. Activity calls are given as the source filed them. Calls come from the whole dose curve; as a rule, active = well fitted activation curve with a large enough effect; inconclusive = small, poorly fitted or top-dose-only effect; inactive = no such curve, though single readings can be large or run the other way.
# Target: Cellular tumor antigen p53 (Homo sapiens) (UniProt P04637)
# Experiment: Primary qHTS for small molecule compounds that upregulate eGFP-tagged delta133p53alpha (in N-terminal) cells. (AID 2060322);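 note: series mostly up to about 56 µM; 0% = DMSO vehicle and 100% = reference activator; nearly all actives have a fitted effect of over 75% in size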
# Conditions: NCI-H358 eGFP-delta133p53alpha fluorescence, 24 h; activation: active compounds read high
# Outline: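 NCI-H358 cells pre-induced 24 h with 10 ng/ml doxycycline to express N-terminal eGFP-delta133p53alpha, then dosed 24 h at 37C without doxycycline; fixed, Hoechst-stained, GFP intensity by laser scanning cytometry, normalized to DMSO (0%) and 57.5 uM 5-azacytidine (100%).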
# Chain of Cellular tumor antigen p53 (Homo sapiens) (P04637 whole entry, looked up): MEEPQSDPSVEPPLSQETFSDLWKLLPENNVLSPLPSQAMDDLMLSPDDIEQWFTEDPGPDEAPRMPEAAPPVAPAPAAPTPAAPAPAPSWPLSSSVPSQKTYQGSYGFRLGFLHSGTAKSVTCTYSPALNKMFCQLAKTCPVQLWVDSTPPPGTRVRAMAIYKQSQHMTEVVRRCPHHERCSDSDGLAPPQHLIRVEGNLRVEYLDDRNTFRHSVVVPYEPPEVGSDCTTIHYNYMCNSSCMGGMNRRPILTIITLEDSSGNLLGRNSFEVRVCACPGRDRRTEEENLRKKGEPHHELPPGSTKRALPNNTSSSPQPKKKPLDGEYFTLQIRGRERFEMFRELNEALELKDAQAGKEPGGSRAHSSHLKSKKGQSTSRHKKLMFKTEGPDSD
row,SMILES,activation
1,CC(CCC1(O)OC2CC3C4CC=C5C[C@@H](O[C@@H]6O[C@H](CO)[C@@H](O[C@@H]7O[C@@H](C)[C@H](O)[C@@H](O)[C@H]7O)[C@H](O)[C@H]6O[C@@H]6O[C@@H](C)[C@H](O)[C@@H](O)[C@H]6O)CC[C@]5(C)C4CC[C@]3(C)[C@@]2(O)[C@@H]1C)CO[C@@H]1O[C@H](CO)[C@@H](O)[C@H](O)[C@H]1O (stereo partly specified),-8.04% (inactive)
2,C=C1C[C@]23C[C@H]1CC[C@H]2[C@]1(C)CCC[C@@](C)(C(=O)O)[C@H]1[C@@H]3C(=O)O,-8.04% (inactive)
3,Nc1c(S(=O)(=O)c2ccccc2)c2nc3ccccc3nc2n1-c1ccc(F)cc1,-10.3% (inactive)
4,Cc1cc(O[C@@H]2O[C@H](COC(=O)CC(=O)O)[C@@H](O)[C@H](O)[C@H]2O)c(C(C)C)cc1O,0.763% (inactive)
5,CCCCS(=O)(=O)N[C@@H](Cc1ccc(OCCCCC2CCNCC2)cc1)C(=O)O,-22% (inactive) and 10.3% (inactive)
6,CCN(CCNC(=O)Nc1ccccc1Br)c1cccc(C)c1,5.67% (inactive)
7,COCC1OC(OC(C)(C)C2CCC3(C)C=C(C4CCC5C4(C)CC(O)C4OC(C(C)(C)OC6OC(CO)C(O)C(O)C6NC(C)=O)CCC45C)CCC3O2)C(NC(C)=O)C(O)C1O (stereo unspecified),-16.8% (inactive)
8,CC(NC(=O)c1ccccc1N)C(=O)O (stereo unspecified),-20.6% (inactive)
9,NC(N)=NC(=O)c1cnn(-c2cccc3ncccc23)c1C1CC1,25% (inactive)
10,CC1=C2C[C@@]3(C)[C@@H](CCC[C@@H]3C)C[C@@]2(O)OC1=O,-4.46% (inactive)
11,CC(C)[C@@H](C(=O)O)N1Cc2c(cc(O)c3c2O[C@]2(C3)[C@H](C)CCC3C(C)(C)[C@H](O)[C@H](O)C[C@@]32C)C1=O (stereo partly specified),-16.8% (inactive)
12,COC(=O)C[C@@H]1C(C(=O)O)=CO[C@@H](O[C@@H]2O[C@H](CO)[C@@H](O)[C@H](O)[C@H]2O)/C1=C\COC(=O)/C=C\c1ccccc1,26% (inactive)
13,CC(C)[C@H]1CC[C@@]2(O)COC(=O)[C@H]2[C@@H]1/C=C(\CO)C(=O)O,-2.29% (inactive)
14,O=C(CCCCc1ccc2ccccc2c1)C(F)(F)F,4.33% (inactive)
15,O=C(Cc1ccc(Cl)cc1)Nc1cnccc1C(=O)O,-12.3% (inactive)
16,COC(=O)C1=COC(OC2OC(CO)C(O)C(O)C2O)C2C(C)C(OC(=O)/C=C/c3ccc(O)cc3)C(O)C12 (stereo unspecified),-8.93% (inactive)
17,CC(=O)NC(C(=O)OC1CCC(C)(C)C2CC=C3C(=O)OCC3(O)C12C)C(C)C (stereo unspecified),-16.8% (inactive)
18,CCC(C)C(=O)O[C@H]1[C@H](O)[C@@]2(COC(C)=O)C(CC1(C)C)C1=CCC3[C@@]4(C)CC[C@H](O[C@@H]5O[C@H](C(=O)O)[C@@H](O)[C@H](O)[C@H]5O)[C@@](C)(CO)C4CC[C@@]3(C)[C@]1(C)C[C@@H]2O (stereo partly specified),-0.893% (inactive)
19,C=C[C@]1(C)C[C@H](O)[C@H]2C(=C)C(=O)O[C@@H]2[C@H]1C(=C)CO,17.9% (inactive)
20,O=C(O)c1cc(O[C@@H]2O[C@H](CO)[C@@H](O)[C@H](O)[C@H]2O)ccc1O,-3.05% (inactive)
21,CC(C)(O)c1ccc2c(c1)C(=O)C[C@H]1[C@](C)(C(=O)O)CCC[C@]21C,-1.53% (inactive)
22,C=CCc1ccc(O[C@@H]2O[C@H](CO[C@@H]3O[C@@H](C)[C@H](O)[C@@H](O)[C@H]3O)[C@@H](O)[C@H](O)[C@H]2O)cc1,3.57% (inactive)
23,COc1ccc2c(c1)OC[C@]1(O)c3cc4c(cc3O[C@H]21)OCO4,-2.68% (inactive)
24,CC1OC(OC2C(C)OC(OC3C(O)C(CO)OC(O[C@H]4CC[C@@]5(C)C(CC[C@]6(C)C5CC=C5C7[C@@H](C)[C@H](C)CC[C@]7(C(=O)O)CC[C@]56C(=O)O)C4(C)C)C3O)C(O)C2O)C(O)C(O)C1O (stereo partly specified),3.82% (inactive)
25,CC1(C)CC[C@]2(C(=O)O)CC[C@]3(C)C(=CCC4[C@@]5(C)CC[C@H](O[C@@H]6O[C@H](C(=O)O)[C@@H](O[C@@H]7OC[C@@H](O)[C@H](O)[C@H]7O)[C@H](O)[C@H]6O)C(C)(C)C5CC[C@]43C)C2C1O (stereo partly specified),-1.79% (inactive)
26,O=C(/C=C/c1ccc(O)cc1)OC[C@H]1O[C@@H](OC(=O)/C=C/c2ccccc2)[C@H](O)[C@@H](O)[C@@H]1O,-1.53% (inactive)
